Inconclusive results are not listed. A call without a number means that no potency is given here. Values without a mark were called inactive. The source made the active and inactive calls. Unless noted, the call rests on the fitted dose curve; in most records, active means well fitted curve in the direction sought with a large enough effect in the repeat runs; inconclusive means weak or mixed curves; inactive means no such curve, though single readings can be large; an effect the other way counts as inactive or inconclusive.
Legend:
[1] = qHTS assay to identify small molecule antagonists of the estrogen related receptor (ERR) signaling pathway from Tox21 library - cell viability counter screen (AID 1224834); further: nearly all actives have a fitted effect of over 30% in size; further: potency means the concentration at half of the fitted maximal effect
Method in brief: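 ERR reporter cells were plated 6 h before compound addition, then exposed to test compounds in DMSO for 17.5 h at 37 C. Viability was read as CellTiter-Fluor fluorescence after a 30-minute incubation at 37 C.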

[2] = molecular target: Luciferin 4-monooxygenase (Photinus pyralis) (UniProt P08659); test: qHTS assay to identify small molecule inhibitors of firefly luciferase (AID 1224835); further: nearly all actives have a fitted effect of over 25% in size; further: potency means the concentration at half of the fitted maximal effect
Chain of Luciferin 4-monooxygenase (Photinus pyralis) (P08659 whole entry, looked up): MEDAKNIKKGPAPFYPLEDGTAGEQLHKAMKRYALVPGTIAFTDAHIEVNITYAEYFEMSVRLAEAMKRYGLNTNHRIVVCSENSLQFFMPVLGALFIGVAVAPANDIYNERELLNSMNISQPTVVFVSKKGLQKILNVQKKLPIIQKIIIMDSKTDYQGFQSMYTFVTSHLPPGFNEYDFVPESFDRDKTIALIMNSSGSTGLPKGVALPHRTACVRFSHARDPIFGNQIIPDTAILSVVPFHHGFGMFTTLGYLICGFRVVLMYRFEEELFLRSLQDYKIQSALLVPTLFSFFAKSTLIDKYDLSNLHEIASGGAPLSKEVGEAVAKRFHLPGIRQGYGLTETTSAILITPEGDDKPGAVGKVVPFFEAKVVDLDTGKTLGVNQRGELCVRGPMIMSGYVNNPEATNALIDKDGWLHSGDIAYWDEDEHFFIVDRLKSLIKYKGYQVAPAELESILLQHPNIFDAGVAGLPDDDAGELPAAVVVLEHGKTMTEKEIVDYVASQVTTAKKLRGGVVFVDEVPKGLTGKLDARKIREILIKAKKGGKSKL
Method in brief: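 Inhibition of purified Photinus luciferase is measured by luminescence. Substrate levels (D-luciferin, ATP) sit at their KM values. Each compound is tested in a concentration series.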

[3] = qHTS assay to identify small molecule agonists of the constitutive androstane receptor (CAR) signaling pathway - cell viability counter screen (AID 1224836); further: series mostly up to about 92 µM; nearly all actives have a fitted effect of over 45% in size
Method in brief: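 Compound titrations (15 concentrations) went onto HepG2-CYP2B6-hCAR cells 4 h after seeding, alongside PK11195 at a final 0.75 uM; a 23 h, 37 C/5% CO2 incubation preceded CellTiter-Fluor viability measurement.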

[4] = qHTS assay to identify small molecule antagonists of the estrogen related receptor signaling pathway with the pleiotropic PPARgamma coactivator (PGC) from Tox21 10K library - cell viability counter screen (AID 1224840; active means well fitted cell-killing curve with a large enough effect in the repeat runs, not every such curve was filed as active; further: nearly all actives have a fitted effect of over 40% in size; further: potency means the concentration at half of the fitted maximal effect)
Method in brief: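 PGC/ERR cells were seeded at 2,000 cells/well and left 6 hours at 37 C/5% CO2 before pin-tool addition of compounds in DMSO. After 17.5 hours at 37 C, CellTiter-Fluor was added and fluorescence read 30 minutes later.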

[5] = molecular target: Thyrotropin receptor (Homo sapiens) (UniProt P16473); test: qHTS assay to identify small molecule agonists of the thyroid stimulating hormone receptor (TSHR) signaling pathway (AID 1224843; calls by dose curve; further: nearly all actives have a fitted effect of over 45% in size)
Chain of Thyrotropin receptor (Homo sapiens) (P16473 whole entry, looked up): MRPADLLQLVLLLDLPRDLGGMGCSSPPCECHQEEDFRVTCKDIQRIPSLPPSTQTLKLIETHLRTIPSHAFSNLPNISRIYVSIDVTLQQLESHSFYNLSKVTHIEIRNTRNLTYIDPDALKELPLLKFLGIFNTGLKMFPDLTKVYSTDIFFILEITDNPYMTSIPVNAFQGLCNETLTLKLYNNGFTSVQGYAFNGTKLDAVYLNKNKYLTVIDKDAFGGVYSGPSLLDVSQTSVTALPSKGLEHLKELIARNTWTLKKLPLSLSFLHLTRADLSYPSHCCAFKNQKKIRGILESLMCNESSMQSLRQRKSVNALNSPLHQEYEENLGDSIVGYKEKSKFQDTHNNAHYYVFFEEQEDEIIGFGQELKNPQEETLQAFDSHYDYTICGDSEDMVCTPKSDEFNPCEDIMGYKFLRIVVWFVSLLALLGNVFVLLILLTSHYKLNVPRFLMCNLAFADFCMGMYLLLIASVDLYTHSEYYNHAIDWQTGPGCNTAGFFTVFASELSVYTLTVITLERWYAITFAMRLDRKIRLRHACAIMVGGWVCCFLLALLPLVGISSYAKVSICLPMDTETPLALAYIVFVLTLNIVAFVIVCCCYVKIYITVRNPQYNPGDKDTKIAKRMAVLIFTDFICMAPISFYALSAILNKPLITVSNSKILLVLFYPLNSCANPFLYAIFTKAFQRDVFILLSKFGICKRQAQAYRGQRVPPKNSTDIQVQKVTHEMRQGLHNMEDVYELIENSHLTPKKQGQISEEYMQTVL
Method in brief: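 Screening of the Tox21 10K collection used HEK293 cells engineered with TSHR at 800 cells per well. After a 30-min room-temperature compound exposure, HTRF cAMP reagents were added and fluorescence recorded 1 h later.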

[6] = qHTS assay to identify small molecule agonists of the hypoxia (HIF-1) signaling pathway - cell viability counter screen (AID 1224844; calls by dose curve; further: nearly all actives have a fitted effect of over 50% in size; further: potency means the concentration at half of the fitted maximal effect)
Method in brief: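 HRE-bla ME-180 cells in medium with 0.5% dialyzed FBS were preincubated 5 hrs at 37C, exposed to compounds for 17 hrs, then viability was read as CellTiter-Glo luminescence after 30 min at room temperature, in the reporter wells.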

[7] = qHTS assay to identify small molecule agonists of H2AX (AID 1224845; active means well fitted activation curve with a large enough effect in the signal ratio in the repeat runs, not every such curve was filed as active; the % refers to the signal ratio; further: potency means the concentration at half of the fitted maximal effect)
Method in brief: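 Phospho-H2AX Ser139 measured by HTRF (ex 320 nm; em 665 and 620 nm) after 24 hr antibody incubation. Compounds, 15 concentrations, 0.76% DMSO, were applied to CHO-K1 cells for 3hr at 37C before lysis.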

[8] = qHTS assay to identify small molecule antagonists of the constitutive androstane receptor (CAR) signaling pathway - cell viability counter screen (AID 1224837); further: series mostly up to about 92 µM; nearly all actives have a fitted effect of over 45% in size
Method in brief: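 HepG2 cells stably expressing hCAR and a CYP2B6-2.2kb reporter were plated and pre-incubated 4 hr at 37 C/5% CO2, then given compounds at 15 concentrations plus 50 nM CITCO (final). After 23 hr, viability was read by CellTiter-Fluor fluorescence.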

[9] = qHTS assay to identify small molecule agonists of the hypoxia (HIF-1) signaling pathway (AID 1224846; active means well fitted activation curve with a large enough effect in the signal ratio in the repeat runs, not every such curve was filed as active; the % refers to the signal ratio)
Method in brief: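 HRE-bla ME-180 cells (beta-lactamase reporter under hypoxia response element) were plated at 2,000 cells/well in medium with 0.5% dialyzed FBS, rested 5 hrs, then given compounds in DMSO for 17 hrs at 37C, 5% CO2. Reporter induction was read with CCF4-AM FRET substrate.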

[10] = qHTS assay to identify small molecule agonists of the estrogen related receptor signaling pathway with the pleiotropic PPARgamma coactivator (PGC) from Tox21 10K library (AID 1224842); further: nearly all actives have a fitted effect of over 15% in size
Method in brief: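 Luminescence from One-Glo (30 min, room temperature) measured after PGC/ERR cells had 18 h at 37 C with pinned compound (23 nL in DMSO). Cells had been seeded at 2,000 per well and pre-incubated 6 h.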

[11] = molecular target: Nuclear receptor subfamily 1 group I member 3 (Homo sapiens) (UniProt Q14994); test: qHTS assay to identify small molecule antagonists of the constitutive androstane receptor (CAR) signaling pathway (AID 1224838); further: nearly all actives have a fitted effect of over 40% in size
Chain of Nuclear receptor subfamily 1 group I member 3 (Homo sapiens) (Q14994 whole entry, looked up): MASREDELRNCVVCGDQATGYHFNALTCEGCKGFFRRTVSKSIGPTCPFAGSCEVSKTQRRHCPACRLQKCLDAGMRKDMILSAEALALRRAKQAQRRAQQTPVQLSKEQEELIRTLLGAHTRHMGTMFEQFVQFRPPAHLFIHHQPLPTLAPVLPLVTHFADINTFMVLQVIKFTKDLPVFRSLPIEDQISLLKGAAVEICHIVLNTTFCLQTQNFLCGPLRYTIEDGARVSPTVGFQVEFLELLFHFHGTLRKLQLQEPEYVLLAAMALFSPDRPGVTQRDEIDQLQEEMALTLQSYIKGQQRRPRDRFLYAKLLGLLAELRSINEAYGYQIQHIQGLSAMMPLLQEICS
Method in brief: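 HepG2 cells stably co-transfected with hCAR and a CYP2B6-2.2kb luciferase reporter were seeded 4 h before compound addition at 15 concentrations. Cells were stimulated with 50 nM CITCO (final) for 24 h at 37 C; luciferase luminescence was then read.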

[12] = molecular target: Nuclear receptor subfamily 1 group I member 3 (Homo sapiens) (UniProt Q14994); test: qHTS assay to identify small molecule agonists of the constitutive androstane receptor (CAR) signaling pathway (AID 1224839); further: nearly all actives have a fitted effect of over 15% in size; further: potency means the concentration at half of the fitted maximal effect;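 on activation: HepG2 cells stably carrying human CAR and a CYP2B6 luciferase reporter; series mostly up to about 92 µM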
Method in brief: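 In this screen, CAR-driven CYP2B6 promoter activity is measured by luminescence in HepG2-CYP2B6-hCAR cells after 24 h with test compounds and 0.75 uM PK11195 (final concentration).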

[13] = qHTS assay to identify small molecule antagonists of the estrogen related receptor signaling pathway with the pleiotropic PPARgamma coactivator (PGC) from Tox21 10K library (AID 1224841; call rule not given here; further: actives are mostly falling curves and most rising ones were filed inactive; nearly all actives have a fitted effect of over 50% in size; further: potency means the concentration at half of the fitted maximal effect)
Method in brief: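 PGC/ERR reporter cells were seeded at 2,000 cells/well and held 6 hours at 37 C/5% CO2 before pin-tool addition of compounds in DMSO. After 18 hours at 37 C, One-Glo was added and luminescence read after 30 minutes at room temperature.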

SMILES | Potency [1] | Potency [2] | Potency [3] | Potency [4] | Potency [5] | Potency [6] | Potency [7] | Potency [8] | Potency [9] | Potency [10] | Potency [11] | Potency [12] | Potency [13]
CN(C/C=C/c1ccccc1)Cc1cccc2ccccc12 | inactive | inactive | inactive | inactive | inactive | inactive | 55.2 µM (active) |  |  |  |  |  | 
C/C=C/C(=O)OCC(C)C | inactive | inactive | inactive | inactive | inactive | inactive | inactive | inactive |  |  |  |  | 
C=C(C)CCO | inactive | inactive | inactive | inactive | inactive | inactive | inactive |  | inactive |  |  |  | 
C1CCSC1 | inactive | inactive |  | inactive | inactive | inactive | inactive | inactive |  | inactive |  |  | 
Clc1ccc2c(Cl)ccnc2c1 | inactive |  | inactive | inactive | inactive | inactive | inactive |  | inactive | inactive | inactive | inactive | inactive
CCC1(C)C(=O)N(Cl)C(=O)N1Cl (stereo not drawn) | inactive | inactive |  | inactive | inactive | inactive | inactive | inactive | inactive | inactive | inactive | inactive | 
CCN(CC)c1ccc(N=Nc2ccccc2)cc1 | 24.3 µM (active) | 0.502 µM (active) |  |  | inactive |  |  |  |  |  | inactive | 13.7 µM (active) | 
NC(=O)C1CO1 (stereo not drawn) | inactive | inactive | inactive | inactive | inactive | inactive | inactive |  | inactive |  |  |  | 
O=C(CCN1CCC(c2ccccc2)C1)c1ccc2c(c1)OCCO2 (stereo not drawn) | inactive | inactive |  | inactive | inactive |  |  | inactive |  |  | inactive | inactive | 
O=C(c1ccccc1)c1ccc(Cl)cc1 | inactive |  | inactive | inactive | inactive | inactive |  |  | inactive |  | inactive |  | 
N#CCCOCCC#N | inactive | inactive |  | inactive |  | inactive | inactive | inactive |  | inactive | inactive |  | 
C1=CCCC1 | inactive | inactive | inactive | inactive | inactive | inactive | inactive |  | inactive |  |  |  | 
CCN(CC)c1ccc(C=O)cc1 | inactive |  |  | inactive | inactive | inactive | inactive | inactive | inactive |  | inactive |  | 
c1ccc(C[P+](c2ccccc2)(c2ccccc2)c2ccccc2)cc1 | 21.7 µM (active) | inactive |  |  |  | inactive | inactive |  |  | inactive |  | inactive | 3.44 µM (active)
Cc1cccc2c1ccc1ccccc12 | inactive |  |  | inactive |  | inactive | inactive | inactive | inactive | inactive | inactive | 61.1 µM (active) | 
CSc1ccc(O)cc1C | inactive | inactive |  | inactive |  |  | 113 µM (active) |  |  | inactive | inactive |  | inactive
Clc1cccc(Cl)n1 | inactive | inactive |  | inactive |  | inactive | inactive |  | inactive | inactive | inactive | inactive | inactive
CC(C)c1ccc2sc3ccccc3c(=O)c2c1 | inactive | 1.59 µM (active) |  | inactive |  | inactive | inactive | inactive | inactive |  |  |  | 
CO[Si](OC)(c1ccccc1)c1ccccc1 | inactive | inactive |  | inactive | inactive |  |  | inactive |  | inactive |  | inactive | 
CCN(CC)c1ccc(C=O)c(O)c1 | inactive |  | inactive | inactive | inactive | inactive | inactive | inactive |  | inactive | inactive |  | 
Nc1ccc2c(S(=O)(=O)O)cccc2c1S(=O)(=O)O | inactive | inactive |  | inactive | inactive | inactive |  | inactive | inactive | inactive |  |  | inactive
CCCCCCCCOC(=O)c1cc(O)c(O)c(O)c1 | 24.3 µM (active) | inactive |  | 34.4 µM (active) | inactive | inactive |  | inactive |  | inactive | inactive | inactive | 
CC(C)=NNC(N)=S | inactive | inactive |  | inactive |  | inactive |  | inactive | inactive |  |  |  | 
[Cl][Dy]([Cl])[Cl] | inactive | 28.3 µM (active) |  | inactive | inactive | inactive | inactive | inactive | inactive |  | inactive | inactive | 
Cc1cc(F)ccc1-c1cc(N2CC[C@@H](O)[C@H]2CO)ncc1N(C)C(=O)C(C)(C)c1cc(C(F)(F)F)cc(C(F)(F)F)c1 | 42.6 µM (active) | inactive |  |  | inactive | 24.2 µM (active) | 39.5 µM (active) | inactive |  |  | inactive | inactive | 
CC(=O)CC(N)=O | inactive | inactive |  | inactive |  | inactive |  | inactive | inactive |  |  |  | 

Reference: PubChem BioAssay (Tox21)
